The values below come from PubChem BioAssay (NCATS).

Inconclusive results are not listed. The source made the active and inactive calls. Calls follow the shape of the dose curve; as a rule, active = well fitted curve in the direction sought with a large enough effect; inconclusive = small, poorly fitted or top-dose-only effect, or another doubt; inactive = no such curve, though single readings can be large; an effect the other way counts as inactive or inconclusive.

A short description of experiment [1]: qHTS of pediatric cancer cell lines to identify multiple opportunities for drug repurposing: Primary screen for Rh41 cells (AID 1347108). Also: nearly all actives have a fitted effect of over 70% in size. The method, boiled down: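 Phenotypic viability qHTS, 48 h compound exposure, CellTiter-Glo luminescence read-out; multi-concentration dosing so that potency and efficacy derive directly from the primary screen's curves.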
On the technique in general: In qHTS, concentration-response curves come from the screen itself.

Experiment [2] is described as follows: qHTS of pediatric cancer cell lines to identify multiple opportunities for drug repurposing: Confirmatory screen for NB1643 cells (AID 1347109). Also: nearly all actives have a fitted effect of over 45% in size. In short, it runs like this:
(§1)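 Cells (500-1,000/well) in growth media were settled 5 h at 37 degrees C, then given compounds for 48 h. Viability was read as CellTiter-Glo luminescence. Primary runs used MIPE at 11 points (0.78 nM-46 µM) and NPC at 8 points (0.59 nM-46 µM); follow-ups used 11 points.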

A short description of experiment [3]: qHTS of pediatric cancer cell lines to identify multiple opportunities for drug repurposing: Confirmatory screen for A673 cells (AID 1347110).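 Also: cells exposed to compound for 48 h before the viability read; nearly all actives have a fitted effect of over 65% in size.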 In short, it runs like this: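 Concentration-response curves came straight from titrations: 11 points (0.78 nM to 46 µM) for MIPE and several concentrations (0.59 nM to 46 µM) for NPC in primary, 11 points in follow-up. Readout: ATP luminescence at 48 h.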

Experiment [4] can be described thus: qHTS of pediatric cancer cell lines to identify multiple opportunities for drug repurposing: Confirmatory screen for SK-N-MC cells (AID 1347111).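 Also: cells exposed to compound for 48 h before the readout; nearly all actives have a fitted effect of over 70% in size.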 In short, it runs like this: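 Metabolically active cells were quantified by ATP-dependent luminescence (CellTiter-Glo, 15 min at room temperature) following 48 h treatment. Cells had been plated at 500-1,000 per well and settled for 5 h beforehand.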

Experiment [5] is described as follows: qHTS of pediatric cancer cell lines to identify multiple opportunities for drug repurposing: Confirmatory screen for DAOY cells (AID 1347114). Also: nearly all actives have a fitted effect of over 65% in size. In short, it runs like this: (§2)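 Viability measured as metabolically active cells via CellTiter-Glo luminescence following 48 hours of compound exposure, 11-point dilutions in confirmatory testing. 500-1,000 cells/well plated 5 hours before dosing; controls were DMSO and 2.3 µM bortezomib.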

The nature of experiment [6]: qHTS of pediatric cancer cell lines to identify multiple opportunities for drug repurposing: Confirmatory screen for NB-EBc1 cells (AID 1347115).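 Also: cells exposed to compound for 48 h before the viability read; nearly all actives have a fitted effect of over 45% in size.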 In short, it runs like this: as §1
Experiment [7] is described as follows: qHTS of pediatric cancer cell lines to identify multiple opportunities for drug repurposing: Confirmatory screen for SJ-GBM2 cells (AID 1347116). Also: nearly all actives have a fitted effect of over 60% in size. The method, boiled down: as §2
Experiment [8] can be described thus: qHTS of pediatric cancer cell lines to identify multiple opportunities for drug repurposing: Confirmatory screen for BT-12 cells (AID 1347112). Also: nearly all actives have a fitted effect of over 55% in size. The method, boiled down: as §1
Experiment [9] in a line: qHTS of pediatric cancer cell lines to identify multiple opportunities for drug repurposing: Confirmatory screen for BT-37 cells (AID 1347117). Also: nearly all actives have a fitted effect of over 55% in size. The method, boiled down:
as §1

Experiment [10] can be described thus: qHTS of pediatric cancer cell lines to identify multiple opportunities for drug repurposing: Confirmatory screen for TC32 cells (AID 1347118).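 Also: cells exposed to compound for 48 h before the read; nearly all actives have a fitted effect of over 65% in size.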 In short, it runs like this:
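TC32 cells, 500-1,000/well in growth medium, compound-treated 48 h at 37 °C; viability from CellTiter-Glo luminescence. Primary screen: MIPE 11-point (0.78 nM–46 µM final), NPC 8-point (0.59 nM–46 µM final); confirmatory at 11-point dilutions.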
Potency is read from the fitted curve at half-maximal effect.

Turning to `COC(=O)[C@@H]1[C@H]2C[C@H]3c4[nH]c5ccccc5c4CCN3C[C@@H]2CC[C@@H]1O`, the Potency result in [1] is “inactive”.
On the same count and under the same terms, the result for `CN1[C@@H]2CCC[C@@H]1CC(NC(=O)c1nn(C)c3ccccc13)C2` (some centres undefined) reads “inactive”.
Take `Cc1nnc(C(C)C)n1C1C[C@H]2CC[C@@H](C1)N2CC[C@H](NC(=O)C1CCC(F)(F)CC1)c1ccccc1` (some centres undefined): the Potency entry in [1], in experiment [3] and in experiment [5] was “inactive” throughout. Further, the Potency in [2] was 7.37 µM (active); in experiment [4], 7.37 µM (active); in [6] it was 7.37 µM (active); in experiment [7] it was 10.4 µM (active).
Take `O=C(O)CCC1CCC(c2cc(F)ccc2F)(S(=O)(=O)c2ccc(Cl)cc2)CC1` (centres undefined): the Potency in experiment [1] is 5.9 µM (active); in experiment [4] it was 20.8 µM (active); in [8] it was 26.1 µM (active); in [9], 16.5 µM (active); in experiment [10] it was 20.8 µM (active). Moreover, the Potency result in [2], in [6] and in experiment [7] was “inactive” throughout.
Take `CC1(C)CCC[C@@]2(C)[C@@H]1CC[C@@]1(C)OC(=O)C[C@H]21`: the Potency result in experiment [1], in [2], in [3], in experiment [8], in experiment [5] and in [6] was “inactive” in each case. Also, the Potency entry in experiment [9] was “inactive”. Besides, the Potency in experiment [4] was 26.1 µM (active).
Take `Cc1ccc(C(=O)Nc2cccc(C(F)(F)F)c2)cc1Nc1nc(-c2cccnc2)nc2c1cnn2C`: the Potency in experiment [1] is 18.7 µM (active).
For `CCOC(=O)O[C@]1(C(=O)OCCl)CC[C@@H]2[C@H]3CCC4=CC(=O)C=C[C@]4(C)[C@@H]3[C@@H](O)C[C@@]21C`, the Potency entry in experiment [1] is “inactive”.
Still for that read-out and setting: the result for `CC=CCC=CCCC(=O)[C@H]1O[C@@H]1C(N)=O` reads “inactive”.
Regarding `COc1ccc(-c2nc(N3CCOCC3)c3sc(CN(C)c4ncc(C(=O)NO)cn4)cc3n2)cn1`, the Potency in experiment [1] was 0.0296 µM (active); in experiment [2] it was 0.928 µM (active); in experiment [3], 1.65 µM (active); in [8], 1.85 µM (active); in [5], 1.04 µM (active).
In the case of `C=C1C(=O)[C@@]23C(CC[C@@H]1[C@H]2O)[C@@]12CO[C@]3(O)[C@@H](O)[C@@H]1C(C)(C)CC[C@@H]2O` (some centres undefined), the Potency in experiment [1] is 4.69 µM (active); in [2], 4.14 µM (active); in experiment [3] it was 9.27 µM (active); in experiment [4] it was 4.65 µM (active); in experiment [8] it was 7.37 µM (active); in [5] it was 11.7 µM (active). The Potency is 8.27 µM (active) in [6], 20.8 µM (active) in experiment [7], 18.5 µM (active) in [9] and 13.1 µM (active) in experiment [10].
In the case of `Nc1ncnc2ccccc12`, in experiment [1], the Potency was 23.5 µM (active).
Consider `NC(=O)c1cccc2[nH]c(-c3ccc([C@H]4CCCN4)cc3F)nc12`, for which the Potency entry in [1] is “inactive”.
Take `CCCCCCCCCCCC1=C(O)C(=O)C=C(O)C1=O`: the Potency was 4.69 µM (active) in experiment [1], 16.5 µM (active) in experiment [4] and 10.4 µM (active) in [10]. Moreover, the Potency result in [2], in experiment [8], in [5], in experiment [6], in experiment [7] and in experiment [9] was “inactive” each time.
As for `COc1ccc(C2CC(c3ccccc3)=NN2c2ccc(S(N)(=O)=O)cc2)cc1` (centres undefined), the Potency result in experiment [1] was “inactive”.
Turning to `CC1(C)O[C@H]2C[C@@H]3[C@H]4CCC5=CC(=O)C=C[C@]5(C)[C@@]4(F)[C@@H](O)C[C@]3(C)[C@]2(C(=O)CO)O1`, the Potency result in experiment [1], in [2], in experiment [3], in [4], in experiment [8] and in experiment [5] was “inactive” throughout. For the same compound, the Potency result in [7] and in [9] was “inactive” each time.
Take `NS(=O)(=O)c1cccc2c1C(=O)c1cccc(O)c1C2=O`: the Potency in experiment [1] is 0.935 µM (active); in experiment [2], 2.93 µM (active); in experiment [3], 2.33 µM (active); in experiment [4] it was 2.93 µM (active); in experiment [8], 1.04 µM (active); in experiment [5] it was 2.33 µM (active). Further, the results for the Potency in [7], in experiment [9] and in [10] were 4.14 µM (active), 0.737 µM (active) and 0.827 µM (active), respectively. Besides, the Potency result in experiment [6] was “inactive”.
As for `C[N+]1(C)[C@@H]2CC(OC(=O)[C@H](CO)c3ccccc3)C[C@H]1[C@H]1O[C@@H]12` (some centres undefined), in experiment [1], the Potency entry was “inactive”.
Same read-out and setting: in the case of `CCN(CC)C(=O)c1ccc(O)c(OC)c1` it was “inactive”.
The same measure, in the same setting: the result for `c1cc(-c2sc(-c3ccncc3)c(-c3ccncc3)c2-c2ccncc2)ccn1` reads “inactive”; that for `Cc1c[nH]c(C=C2C(=O)Nc3ccccc32)c1CCC(=O)O`, “inactive”.
For `CN(C)C1CCN(C(=O)c2ccc(NC(=O)Nc3nc(N4CCOCC4)nc(N4CCOCC4)n3)cc2)CC1`, the Potency in [1] is 0.0935 µM (active); in experiment [2], 0.928 µM (active); in [3], 0.0737 µM (active); in experiment [4], 0.208 µM (active); in [5], 14.7 µM (active); in experiment [6] it was 16.5 µM (active). Moreover, the Potency in experiment [7] is 1.47 µM (active); in [9] it was 0.147 µM (active); in experiment [10], 0.0657 µM (active).
In the case of `CO[C@H]1C[C@@H]2CC[C@@H](C)[C@@](O)(O2)C(=O)C(=O)N2CCCC[C@@H]2C(=O)O[C@H]([C@H](C)C[C@@H]2CC[C@H](OC(=O)C(C)(CO)CO)[C@H](OC)C2)CC(=O)[C@H](C)C=C(C)[C@@H](O)[C@@H](OC)C(=O)[C@H](C)C[C@H](C)C=CC=CC=C1C`, the Potency in [1] is 14.8 µM (active).
On the same count and under the same terms, the result for `COc1cccc([C@@H](C)NCCCc2ccccc2Cl)c1` reads “inactive”.
In the case of `O=C(NC1CCOCC1)c1ccc(-c2cc(-c3cn[nH]c3-c3ccccn3)ccn2)cc1`, in experiment [1], the Potency entry was “inactive”.
On to `NCCS`, for which the Potency result in experiment [1] was “inactive”.
Still for that read-out and setting: in the case of `CN1C[C@H]2c3ccccc3Oc3ccc(Cl)cc3[C@@H]2C1` it was “inactive”; in that of `Cn1cc(C=C2C(=O)Nc3cccnc32)c2ccccc21`, “inactive”.
For `COc1cc2ncnc(Nc3ccc(F)c(Cl)c3)c2cc1OCCCN1CCOCC1`, the Potency was 17.1 µM (active) in experiment [1]; 38 µM (active) in [2]; 33.9 µM (active) in experiment [4]; 42.7 µM (active) in experiment [8]; 38 µM (active) in experiment [5]; 2.4 µM (active) in [7]. Besides, the Potency in experiment [9] is 13.5 µM (active); in experiment [10], 33.9 µM (active).
Regarding `O=c1[nH]cnc2c1ncn2[C@H]1CC[C@@H](CO)O1`, the Potency entry in [1], in experiment [2], in experiment [3], in experiment [8], in experiment [5] and in experiment [6] was “inactive” each time. The Potency result in experiment [7], in experiment [9] and in experiment [10] was “inactive” throughout.
